In all, about 16,000 compounds went through this assay and about 5,100 (32%) were called active. Not shown: some 25% with an inconclusive outcome. Calls follow the shape of the dose curve; as a rule, active = well fitted curve in the direction sought with a large enough effect; inconclusive = small, poorly fitted or top-dose-only effect, or effect the other way; inactive = no such curve, though single readings can be large or run the other way. This is one part of the list.
Molecular target: Cytochrome P450 3A4 (Homo sapiens) (UniProt P08684)
Sequence (P08684 whole entry, looked up): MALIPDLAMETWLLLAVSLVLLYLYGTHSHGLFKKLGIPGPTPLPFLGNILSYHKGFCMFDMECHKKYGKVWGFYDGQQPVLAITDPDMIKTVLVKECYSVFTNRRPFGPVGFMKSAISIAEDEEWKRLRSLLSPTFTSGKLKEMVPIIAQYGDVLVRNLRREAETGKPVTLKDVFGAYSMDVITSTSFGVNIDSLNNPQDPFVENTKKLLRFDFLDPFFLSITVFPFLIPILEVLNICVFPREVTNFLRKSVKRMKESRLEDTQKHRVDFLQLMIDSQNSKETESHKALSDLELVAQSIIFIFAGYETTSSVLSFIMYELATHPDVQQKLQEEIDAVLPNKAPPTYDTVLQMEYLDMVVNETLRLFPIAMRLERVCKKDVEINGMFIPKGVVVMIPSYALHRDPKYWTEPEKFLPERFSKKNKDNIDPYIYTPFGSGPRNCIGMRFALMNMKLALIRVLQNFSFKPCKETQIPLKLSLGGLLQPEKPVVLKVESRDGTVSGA
Experiment: Cytochrome panel assay with activity outcomes
Details: recombinant CYP, pro-luciferin dealkylation, luminescence, p450-cyp3a4; series mostly up to 57.1 µM
% is scaled to controls: 0 for no effect and ±100 for the full control effect.

Q: For `N=C(N)SCCN`, which AC50 is on record?
A: inactive

Q: With `c1ccc(-c2nc(-c3cccs3)[nH]c2-c2ccccc2)cc1` as the compound, how does the AC50 read?
A: 11.2 µM (active)

Q: For `CC(=O)c1ccc(N2CCC(c3cc(-c4ccc(Cl)cc4Cl)n[nH]3)CC2)c([N+](=O)[O-])c1`, which AC50 is on record?
A: 12.6 µM (active)

Q: How did the AC50 turn out when `Cc1cc(C)c(NC(=O)CSc2nnc(Cc3cccn3C)n2-c2ccc(F)cc2)c(C)c1` was run?
A: 1.58 µM (active)

Q: With `COc1ccccc1CNc1ccnc(-c2ccc(N(C)C)cc2)n1` as the compound, how does the AC50 read?
A: 7.94 µM (active)

Q: `COC(=O)[C@@]1(Cc2ccccc2)[C@H]2c3cc(C(=O)N4CCCC4)[nH]c3C[C@H]2CN1C(=O)c1ccccc1` was tested. Which AC50 did it give?
A: 2.51 µM (active)

Q: How did the AC50 turn out when `CCCCN(C)CCCNC(=O)c1ccc(N2CCCC2=O)cc1` was run?
A: inactive

Q: Which AC50 does the source give for `COC(=O)[C@@]1(Cc2ccccc2)[C@H]2c3cc(C(=O)N(C)C)n(Cc4c(CO)[nH]cc(C)c4=O)c3C[C@H]2CN1C(=O)c1ccccc1` here?
A: 1.58 µM (active)

Q: For `CN1CCN(CC(=O)N2c3ccccc3C(=O)Nc3cccnc32)CC1`, which AC50 is on record?
A: inactive

Q: How did the AC50 turn out when `N#Cc1cccc(-c2cncnc2NCc2ccccc2)c1` was run?
A: 1.26 µM (active)

Q: How did the AC50 turn out when `Brc1ccc(-c2csc(N3CCC(c4ccccc4)C3)n2)cc1` (centres undefined) was run?
A: inactive

Q: `COc1ccc(S(=O)(=O)Nc2ccc(S(=O)(=O)N3CCCCC3)cc2)cc1C` was tested. Which activity, negative = inhibition did it give?
A: -19.1% [at 2.29 µM] (inactive)

Q: `O=C(COc1ccccc1-c1ccccc1)N/N=C/c1cccc2ccccc12` was tested. Which activity, negative = inhibition did it give?
A: 1.08% [at 2.29 µM] (inactive)

Q: How did the AC50 turn out when `COC(=O)[C@@]1(Cc2ccccc2)[C@H]2c3cc(C(=O)N4CCCC4)n(Cc4ccc(OC)c(OC)c4)c3C[C@H]2CN1C(=O)c1ccccc1` was run?
A: 1.26 µM (active)

Q: Which AC50 does the source give for `O=[N+]([O-])c1ccc(Cl)c(/C=N/N2CCN(Cc3ccccc3)CC2)c1` here?
A: inactive

Q: `CC(=O)C[C@H](O)[C@@H](NC(=O)OC(C)(C)C)C(C)C` was tested. Which activity, negative = inhibition did it give?
A: -26.2% [at 11.4 µM] (inactive)

Q: For `NCCSSCCN`, which AC50 is on record?
A: inactive

Q: For `Nc1nc(=S)[nH]c2c1C1(CCCC1)Cc1ccccc1-2`, which AC50 is on record?
A: 20 µM (active)

Q: Which AC50 does the source give for `O=C(c1cnccn1)N1CCC[C@@]2(CCN(Cc3ccncc3)C2)C1` here?
A: 15.8 µM (active)

Q: With `N#Cc1ccccc1/C=N/Nc1nc(-c2ccccc2)c2cc(Cl)ccc2n1` as the compound, how does the AC50 read?
A: 6.31 µM (active)

Q: Which AC50 does the source give for `CN(C)S(=O)(=O)Oc1ccsc1C(=O)Nc1cccc(Cl)c1` here?
A: 10 µM (active)

Q: With `COc1cccc(Nc2ncc3nc(-c4ccc(F)cc4)c(=O)n(C)c3n2)c1` as the compound, how does the AC50 read?
A: inactive

Q: For `COc1ccc(CCNC(=O)CCN2C(=O)COc3ccc(C)cc32)cc1OC`, which AC50 is on record?
A: 2.24 µM (active)

Q: With `Cc1ccc(NC(=S)NC(=O)c2c(-c3ccccc3Cl)noc2C)cc1` as the compound, how does the AC50 read?
A: 14.1 µM (active)

Reference: PubChem BioAssay AID1851 (National Center for Advancing Translational Sciences (NCATS), 2009)
